# Screens: PubChem BioAssay, The Scripps Research Institute Molecular Screening Center
# This excerpt belongs to a sample that is enriched for hits.
# TTR transcr act: increases transthyretin transcription | 92,000 tested, 1.3% active | activation, % at 16.7 µM | SH-SY5Y TTR promoter Gaussia luciferase, luminescence; 100% = recombinant luciferase protein wells;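 active = activation above the mean of all tested compounds plus 3 SD, cut at about 9.5% in these data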;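 also: cells exposed to compounds for one day before reading; 0% = median of all test compound wells on the plate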
# TTR inh HuH7: HuH7 TTR transcription inhibition, counter-screen. 1,100 tested, 4% active. shares compounds with TTR transcr act. inhibition, % at 16.7 µM. HuH7 TTR promoter-Gaussia luciferase reporter, luminescence. AID 1117279;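 active = average inhibition above the solvent-only control wells' mean plus 3 SD, cut at about 15% in these data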;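 also: 0% = cells with DMSO only and 100% = cells with inhibitor control FD; inhibitors lower well luminescence so higher value means more inhibition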
# TTR up confirm: confirmation of human transthyretin transcription activators | shares compounds with TTR transcr act | SHSY5Y TTR promoter Gaussia luciferase, luminescence; 100% = purified Lucia enzyme wells, no cells | activation, % at 16.7 µM | 1,100 tested, under 10 active | AID 1117280;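 active = mean activation above a set limit taken from the earlier primary screen, cut at about 11% in these data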;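 also: 0% = DMSO-treated cells and 100% = recombinant Lucia luciferase without cells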
# An asterisk follows results filed as active.
SMILES,TTR transcr act,others
COCCCNC(=O)C[C@H]1C[C@@]2(C(=O)OC)C(=C[C@H](C3CCCC3)O[C@@H]2C)N(Cc2ccco2)C1=O,0,
Cc1ccc(N(CC(=O)NCc2ccc(F)cc2)C(=O)c2csnn2)cc1C,11*,TTR inh HuH7=-16;TTR up confirm=0
Cc1ccc(-c2nc3ncccn3c2NC(=O)Nc2ccc(OC(F)(F)F)cc2)cc1,4,
CC(=O)c1sc2nc(-c3ccc(C)cc3)c3c(c2c1N)CCCC3,3,
O=C(CCN1CCOCC1)c1ccc(N2CCCCC2)cc1,10.0*,TTR inh HuH7=-9;TTR up confirm=0
COCCCNC(=O)C[C@H]1C[C@@]2(C(=O)OC)C(=C[C@H](COCc3ccccc3)O[C@@H]2C)N(Cc2ccco2)C1=O,0,
CC(C)(C)NC(=O)C(c1ccco1)N(Cc1ccc(F)cc1)C(=O)c1snc(C(N)=O)c1N (stereo not drawn),10*,TTR inh HuH7=1;TTR up confirm=0
Cc1cc(C)cc(-n2ncc3c2CCCC3NC(=O)c2cc(C)[nH]n2)c1 (stereo not drawn),-2,
O=C(CC1SC(=O)NC1=O)Nc1ccc(Cl)cc1 (stereo not drawn),12*,TTR inh HuH7=7;TTR up confirm=0
C=CCN(C(=O)[C@@H](C)[C@@H](O)c1ccc(C(C)=O)cc1)c1ccccc1,4,
COC(=O)C[C@@H]1CC[C@H]2[C@H](COc3ccc(NC(=O)c4cccc(C(F)(F)F)c4)cc3C(=O)N2C)O1,2,
Cc1cc(C)c(N(CC(=O)NCc2ccccc2)C(=O)c2csnn2)c(C)c1,0,
Cc1ccccc1CN1CCCCC(NC(=O)c2ccc(-c3ccccc3)cc2)C1=O (stereo not drawn),-3,
O=C(O)CSCC(=O)NCc1ccc(Cl)cc1,0,
CCCC/C=C1/[C@@H](C(C)C)N(Cc2ccc3c(c2)OCO3)C2=N[C@H](c3ccccc3)CC(=O)N21,4,
COC(=O)[C@]12C[C@H](CC(=O)NCc3cccs3)C(=O)N(Cc3ccc(Cl)cc3Cl)C1=C[C@H](C(C)C)O[C@@H]2C1CC1,0,
COc1ccc(C(=S)N2CCCC2)cc1Br,1,
O=C(Nc1ccccc1)c1cc(C2CCCN(C(=O)C3CC3)C2)on1 (stereo not drawn),10.0*,TTR inh HuH7=-10;TTR up confirm=0
CC(C)N1CCCCC(NC(=O)c2ccc(-c3ccccc3)cc2)C1=O (stereo not drawn),-2,
CC(=O)OCC(=O)Nc1c(C)cc(C)cc1C,9.9*,TTR inh HuH7=-11;TTR up confirm=1
CS/C(=C\[N+](=O)[O-])Nc1ccc(OC(F)(F)F)cc1,-2,
COC(=O)c1cc(-c2ccc(F)cc2OCc2ccccc2)c(=O)n2c1CCC2,-2,
COc1ccc2cc(C(C)=O)c(=O)oc2c1,0,
CCOc1ccc(C(=O)NC2CCN(C(=O)NCc3ccccc3)CC2)cc1,-1,
CCn1c(SCc2nc3ccccc3s2)nnc1-c1cccs1,15*,TTR inh HuH7=-23;TTR up confirm=0
SMILES,TTR transcr act,others
Cc1ccc(CN2CCCCC(NC(=O)c3ccccc3)C2=O)cc1 (stereo not drawn),0,
CC(=O)CC(=O)Nc1ccc2ccccc2c1,-1,
O=C(CSc1ncccc1C(=O)O)c1ccc2ccccc2c1,12*,TTR inh HuH7=-17;TTR up confirm=1
S=c1[nH]nc(CSc2nc3ccccc3s2)o1,14*,TTR inh HuH7=-10;TTR up confirm=-1
CC(C)C(=O)Nc1nnc(-c2ccccc2)o1,-1,
CC(CCN1C(N(C)C)=NC[C@@H]1C)c1ccccc1 (stereo partly drawn),1,
COC(=O)COc1ccc(S(=O)(=O)Nc2ccc3c(c2)OCO3)cc1Cl,0,
O=C1c2ccccc2NC(c2ccccc2)N1CCCN1CCOCC1 (stereo not drawn),-1,
Cc1ccc(C)c(NC(=O)Cc2coc3cc4c(cc23)CCC4)c1,-1,
CCSc1nc2sc3c(c2c(=O)n1-c1ccccc1C)CCN(C)C3,-1,
O=C(N[C@@H](Cc1ccccc1)C(=O)NCP(=O)(O)OC(Cc1ccccc1)C(=O)O)OCc1ccccc1 (stereo partly drawn),0,
CCOc1ccc(NC(=O)Nc2ccc(Br)cn2)cc1,2,
CC(C)CN1C(=O)C[C@@]2(C(=O)N(C)c3ccc(NS(=O)(=O)C4CCCCC4)cc32)C1c1ccccc1 (stereo partly drawn),2,
Cc1ccc(OCC(=O)NC(=S)Nc2ccc(Br)cn2)cc1,20*,TTR inh HuH7=-10;TTR up confirm=-1
CSc1ccccc1C(=O)Nc1nccs1,-1,
CCCCOC(=O)C1=C(C)Nc2ncnn2C1c1cc(OC)ccc1OC (stereo not drawn),1,
C[C@@H](O[Si](c1ccccc1)(c1ccccc1)C(C)(C)C)[C@@H]1NC(=O)[C@@H]2C[C@]3(Br)c4ccccc4N(S(=O)(=O)c4ccccc4)[C@@H]3N2C1=O,3,
Cc1nc(N)ncc1CCC1OCCO1,12*,TTR inh HuH7=-10;TTR up confirm=0
COc1cc2c(cc1NC(=O)c1cc(-c3ccncc3)nc3ccccc13)oc1ccccc12,15*,TTR inh HuH7=4;TTR up confirm=-1
COc1ccc(-n2nc(C(=O)NCC(=O)NCCCN3CCN(C)CC3)c3ccccc3c2=O)cc1,-1,
CCCCNC(=O)C[C@H]1C[C@@]2(C(=O)OCC)CCCC3=C2N(CCC3)C1=O,-1,
O=C(Nc1nc2ncccn2c1-c1ccc(C(F)(F)F)cc1)c1ccc(F)cc1,7,
CC1(C)COC(c2ccccc2Cl)OC1,0,
N#CCCN(CCCN1CCOCC1)CN1C(=O)c2ccccc2C1=O,31*,TTR inh HuH7=-10;TTR up confirm=-1
CC(C)N(CC#CCC(O)(c1ccccc1)c1ccccc1)C(C)C,1,
SMILES,TTR transcr act,others
O=C(c1cc(C2CC2)on1)N(C1CCCCC1)C1CCCCC1,0,
COc1ccc(S[C@]2(C(=O)N3CCOCC3)CC(=O)N(c3ccc(Cl)cc3)[C@@H]2c2ccc(OC)cc2)cc1,-1,
Cc1ccccc1CN1CCCCC(NC(=O)c2c(F)cccc2F)C1=O (stereo not drawn),3,
COCCNS(=O)(=O)c1cc(OC)c(Cl)cc1Cl,1,
O=C(NCCc1c[nH]c2ccccc12)OCc1cn(-c2ccc(F)cc2F)nn1,4,
CC(=O)Nc1ccc(/C=C/COC(C)=O)cc1C,0,
Cc1cc(C)cc(OCC(=O)O/N=C(\N)c2ccccn2)c1,1,
O=C(c1ccccc1)n1ccc2ccc(-c3ccc4ccn(Cc5ccccc5)c4c3)cc21,1,
CC(C)(C)C(=O)Nc1nc(NC(=O)C(C)(C)C)nc(-c2ccccc2Cl)n1,10*,TTR inh HuH7=0;TTR up confirm=-1
C[C@H]1[C@@H](N(C)CC2CCCCC2)CC[C@@]23CCCN2C(=O)CCC[C@@H]13,4,
COc1ccc(C2/C(=C(/O)c3ccc(F)cc3)C(=O)C(=O)N2CCCN(C)C)cc1 (stereo not drawn),12*,TTR inh HuH7=-11;TTR up confirm=1
c1ccc(Sc2ncnc3c2oc2ccccc23)nc1,18*,TTR inh HuH7=20*;TTR up confirm=0
COC(=O)c1ccc(CSc2nc3ccccc3s2)o1,-1,
O=S(=O)(Nc1ccc2c(c1)OCCO2)c1cccc2nsnc12,1,
COc1ccc(CCNC(=O)c2ccccc2Cl)cc1OC,0,
Cc1nc(Nc2ccc(Cl)c(Cl)c2)sc1C(=O)Nc1ccccc1,-3,
CSc1ccc(-c2cnc(N3CCC(C(N)=O)CC3)s2)cc1,0,
O=C(NC1CCCCC1)C(c1ccco1)N(Cc1cccs1)C(=O)Cn1nnc2ccccc21 (stereo not drawn),-3,
Cc1cccc(C)c1OCC(=O)Nc1ccncc1,-1,
O=C(CN1CCOCC1)Nc1ccc(-c2nc3ccccc3[nH]2)cc1,1,
COc1ccc(CN(CC2CCC(C(=O)O)CC2)C(=S)Nc2ccc(C)c(Cl)c2)cc1 (stereo not drawn),0,
Cc1cc(C)c2c(N)c(C(=O)Nc3ncc(C)s3)sc2n1,3,
Brc1cccc(-c2nc3ccc(Br)cn3c2Cc2ccccc2)c1,22*,TTR inh HuH7=-2;TTR up confirm=-1
